# Source: PubChem BioAssay
# A selection: hits, their analogues and other compounds. The true share with any hit is near 1.1%.
# LAP4 TOR yeast – modulators of TOR pathway LAP4-GFP in S. cerevisiae; S. cerevisiae LAP4-GFP multiplex, flow cytometry GFP, 3 h; median GFP as percent of DMSO wells; GFP response vs DMSO, % at 10 µM; 320,000 compounds, 0.34% hits;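 active = GFP response vs DMSO above a set limit, about the screen mean plus 3 SD, cut at about 150% in these data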
# AGP1-GFP MLPCN – yeast TOR pathway AGP1-GFP modulation; S. cerevisiae AGP1-GFP multiplex flow cytometry, 3 h; GFP as percent of DMSO wells; GFP response vs DMSO, % at 10 µM; 320,000 compounds, 0.02% hits; AID 2066;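 active = GFP response relative to DMSO above a set limit, near screen average plus 3 SD, cut at about 150% in these data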;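 note: median GFP channel fluorescence of the gated AGP1 strain per well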
# MEP2-GFP yeast – alters MEP2-GFP fluorescence in TOR pathway yeast screen | S. cerevisiae MEP2-GFP strain, flow cytometry GFP, 3 h; 100% = DMSO control level | GFP response vs DMSO, % at 10 µM | 330,000 compounds, 0.51% hits;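 active = GFP response versus DMSO above a set limit, roughly screen mean plus 3 SD, cut at about 180% in these data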;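 note: median GFP fluorescence of the barcode-gated MEP2-GFP cells per well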
# VLA-4 inh – inhibition in a human VLA-4 binding assay; VLA-4 expressing cells, ligand binding flow cytometry; AID 2557; inhibition, % (about 7 µM as worked out from the volumes in the protocol); 330,000 compounds, 0.2% hits; P13612; in the data active = inhibition above about 50%
# Target sequence (P13612 whole entry, looked up): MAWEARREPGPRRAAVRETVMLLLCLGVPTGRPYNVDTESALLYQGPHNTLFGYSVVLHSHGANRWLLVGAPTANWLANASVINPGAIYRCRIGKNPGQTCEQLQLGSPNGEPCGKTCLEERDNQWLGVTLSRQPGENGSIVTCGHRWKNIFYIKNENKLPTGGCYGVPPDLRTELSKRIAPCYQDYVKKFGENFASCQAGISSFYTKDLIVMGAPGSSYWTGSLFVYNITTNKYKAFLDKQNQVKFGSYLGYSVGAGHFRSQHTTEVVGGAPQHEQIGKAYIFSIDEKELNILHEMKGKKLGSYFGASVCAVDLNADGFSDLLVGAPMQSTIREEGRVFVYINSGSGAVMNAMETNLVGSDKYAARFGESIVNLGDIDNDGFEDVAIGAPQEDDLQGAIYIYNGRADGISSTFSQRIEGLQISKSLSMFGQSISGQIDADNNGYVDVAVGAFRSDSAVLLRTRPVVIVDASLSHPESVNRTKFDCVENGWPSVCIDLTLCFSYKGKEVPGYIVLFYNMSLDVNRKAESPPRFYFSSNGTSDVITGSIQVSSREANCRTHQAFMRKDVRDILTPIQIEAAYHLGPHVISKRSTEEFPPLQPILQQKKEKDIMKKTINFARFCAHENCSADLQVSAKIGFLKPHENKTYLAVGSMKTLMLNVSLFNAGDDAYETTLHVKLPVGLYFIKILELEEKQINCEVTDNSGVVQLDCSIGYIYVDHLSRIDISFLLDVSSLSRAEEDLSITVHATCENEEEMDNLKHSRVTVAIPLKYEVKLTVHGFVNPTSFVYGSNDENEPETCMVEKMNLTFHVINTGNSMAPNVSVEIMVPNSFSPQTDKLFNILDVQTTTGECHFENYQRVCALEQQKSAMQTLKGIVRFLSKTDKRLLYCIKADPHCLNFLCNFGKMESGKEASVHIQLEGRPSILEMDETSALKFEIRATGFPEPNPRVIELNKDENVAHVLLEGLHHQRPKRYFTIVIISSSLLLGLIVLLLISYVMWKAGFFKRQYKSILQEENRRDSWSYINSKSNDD
# CIT2-GFP yeast – alters CIT2-GFP fluorescence in TOR pathway yeast screen; S. cerevisiae CIT2-GFP strain, flow cytometry, 3 h; 100 means same as DMSO wells; GFP response vs DMSO, % at 10 µM; 320,000 compounds, 0.065% hits;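 active = GFP response relative to DMSO above a set limit, near the screen mean plus 3 SD, cut at about 150% in these data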;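 note: ratio of well median GFP fluorescence to mean of DMSO wells on the plate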
# RPL19A TOR yeast – alters RPL19A-GFP fluorescence in TOR pathway yeast screen; S. cerevisiae RPL19A-GFP strain, flow cytometry, 3 h; active compounds read low; percent response vs DMSO, % at 10 µM; 330,000 compounds, 0.3% hits; AID 2025;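 active = percent response vs DMSO below 50%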;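 note: median channel GFP fluorescence of the barcoded RPL19A-GFP strain; ratio of sample median GFP to plate DMSO average so 100% = DMSO; lower means less RPL19A-GFP as with rapamycin TOR inhibition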
# LAP4-GFP pick2 – yeast LAP4-GFP modulation, second cherry pick. GFP response vs DMSO, % at 10 µM. S. cerevisiae LAP4-GFP strain, flow cytometry GFP, 3 h. shares compounds with LAP4 TOR yeast. 590 compounds, 20% hits;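 active = GFP signal as percent of the solvent control above about 150%, meaning raised reporter expression, limit read from the data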;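 note: ratio of well median GFP fluorescence to plate DMSO mean so 100% = DMSO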
# MEP2 cherry2 – second confirmation of modulators of TOR reporter MEP2-GFP in yeast. shares compounds with LAP4 TOR yeast. S. cerevisiae MEP2-GFP strain, flow cytometry GFP, 3 h. GFP response vs DMSO, % at 10 µM. 590 compounds, 10% hits;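 active = GFP signal above 150% of the solvent control wells, that is a rise of more than half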;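 note: median channel GFP fluorescence of all gated yeast cells per well; ratio of median GFP to plate DMSO average so 100% = DMSO level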
# RPL19A GFP CP2 – reconfirmed modulator of RPL19A-GFP TOR reporter in yeast. shares compounds with LAP4 TOR yeast. S. cerevisiae RPL19A-GFP strain, flow cytometry GFP, 3 h; active compounds read low; 100% means same as DMSO wells. GFP response vs DMSO, % at 10 µM. 590 compounds, 3% hits. AID 2623;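 active = under 65% GFP response relative to DMSO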;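 note: median GFP channel fluorescence per well over the all cells gate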
# CIT2-GFP pick2 – reconfirmed modulator of CIT2-GFP TOR reporter in yeast; shares compounds with LAP4 TOR yeast; S. cerevisiae CIT2-GFP strain, flow cytometry GFP, 3 h; DMSO control wells read 100%; GFP response vs DMSO, % at 10 µM; 590 compounds, 8% hits;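 active = GFP response vs DMSO above about 150%, limit read from the data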;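 note: median green fluorescence per well over all gated yeast cells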
# AGP1 GFP CP2 – reconfirmed modulator of AGP1-GFP TOR reporter in yeast | 590 tested, under 10 active | percent response vs DMSO, % at 10 µM | AID 2643 | shares compounds with LAP4 TOR yeast | S. cerevisiae AGP1-GFP strain, flow cytometry GFP, 3 h;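 active = over 150 percent of DMSO response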;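 note: median GFP channel fluorescence over all cells without mother daughter split; sample median GFP divided by mean DMSO control so 100% equals DMSO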
# s288c autofluor – compound is autofluorescent in yeast s288c cells; shares compounds with LAP4 TOR yeast; S. cerevisiae s288c, 520 nm autofluorescence, flow cytometry, 3 h; active compounds read high; zero means same as solvent-only cells; fluorescence change (kMESF span) at 33 µM; 610 tested, under 10 active; AID 2757;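 active = fluorescence span over the dose series, or activity score, above about 33, limit read from the data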
# Starred values were filed as active, the others as inactive; . = not tested or not shown; [ ] = remark or other dose.
SMILES,LAP4 TOR yeast,AGP1-GFP MLPCN,MEP2-GFP yeast,VLA-4 inh,CIT2-GFP yeast,RPL19A TOR yeast,LAP4-GFP pick2,MEP2 cherry2,RPL19A GFP CP2,CIT2-GFP pick2,AGP1 GFP CP2,others
O=C(NCCN1CCCC1)c1ccc(Cn2c(=S)[nH]c3cc4c(cc3c2=O)OCO4)cc1,153*,111,104,3,87,83,101,94,99,106,97,
CCOCCn1c(=NC(=O)CSCC(=O)N2CCOCC2)sc2cc(OC)ccc21,84,97,81,-25,94,99,.,.,.,.,.,
CN(C(=O)CSc1nnc(-c2ccco2)n1Cc1ccccc1)C1CCS(=O)(=O)C1 (stereo not drawn),100,100,102,13,101,103,.,.,.,.,.,
CC(C)(C)C1C/C(=C/c2ccccn2)C(=O)/C(=C/c2ccccn2)C1 (stereo not drawn),162*,80,97,39,84,99,181*,98,104,106,96,s288c autofluor=0
O=C(O)c1cccc(S(=O)(=O)Nc2ccc(S(=O)(=O)N3CCOCC3)cc2)c1,90,85,129,10,92,58,102,110,98,106,98,s288c autofluor=0
C[C@@]12C(=O)Nc3ccc(Cl)cc3C(=O)N1[C@H]1c3ccccc3OC[C@@H]1[C@@H]2c1ccccc1,157*,90,94,-2,86,104,132,121,96,92,98,
Cc1ccc(C)c(S(=O)(=O)N2CCN(C(=O)[C@@H]3CCCN3C(=O)c3cccs3)CC2)c1,106,102,98,9,95,100,.,.,.,.,.,
Nc1ccc(Sc2ccc([N+](=O)[O-])cc2)cc1,106,92,86,10,86,110,.,.,.,.,.,
Cc1ccc(C(=O)Oc2oc(-c3ccccc3)nc2C=Nc2ccc(N(C)C)cc2)cc1,101,95,94,-1,91,104,.,.,.,.,.,s288c autofluor=1
COC(=O)c1nc(-c2ccccc2)n[nH]1,100,97,106,-8,86,102,.,.,.,.,.,
Cc1cc(C)c(C#N)c(Oc2ccc(O)cc2)n1,89,97,92,26,94,97,.,.,.,.,.,
CCOc1ccc(S(=O)(=O)NCc2ccccn2)cc1NC(=O)c1ccccc1,103,111,101,5,106,99,.,.,.,.,.,
CC(C)(C)c1ccc(C(=O)N2CCN(C(=O)c3ccco3)CC2)cc1,102,101,95,16,102,98,.,.,.,.,.,
N/C(=N\OC(=O)c1ccccc1Cl)c1cccc([N+](=O)[O-])c1,103,93,111,16,100,98,.,.,.,.,.,
Cc1ccc(OCCCCN2CCc3ccccc3C2)cc1,86,98,101,-16,108,101,.,.,.,.,.,
Cc1ccc(/C=C/C(=O)N2CCc3ccccc32)o1,168*[may fluoresce green],88,100,12,92,101,105,105,104,102,96,
